In PubChem BioAssay (NCI):
The panel holds about 83,000 compounds, 20% with a hit somewhere; the sample as a whole holds those more often.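 Negative percent growth values reflect cell death: -40 means 40% of the cells present at the start died, and -100 means all died.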 Unmarked numbers belong to inactive results. Calls of active or inactive are those of the source. How the source made its calls: active means growth percent below 10; inactive means the rest.

How the values were obtained:
Test in all cases: NCI-60 one-dose screen, 48 h (100 = growth as untreated, 0 = no growth, -100 = all killed)
[1] = tested on: SK-MEL-2 melanoma; conditions: 10 µM unless noted
[2] = tested on: EKVX NSCLC; conditions: 10 µM unless noted
[3] = tested on: SN12C renal; conditions: 10 µM unless noted
[4] = tested on: UO-31 renal; conditions: 10 µM unless noted
[5] = tested on: TK-10 renal; conditions: 10 µM unless noted
[6] = tested on: CAKI-1 renal; conditions: 10 µM
[7] = tested on: A498 renal; conditions: 10 µM unless noted
[8] = tested on: CCRF-CEM leukemia; conditions: 10 µM unless noted
[9] = tested on: MOLT-4 leukemia; conditions: 10 µM unless noted
[10] = tested on: SR leukemia; conditions: 10 µM unless noted
[11] = tested on: RPMI-8226 leukemia; conditions: 10 µM unless noted
[12] = tested on: OVCAR-8 ovarian; conditions: 10 µM unless noted
[13] = tested on: OVCAR-4 ovarian; conditions: 10 µM unless noted
[14] = tested on: SK-OV-3 ovarian; conditions: 10 µM unless noted
[15] = tested on: IGROV1 ovarian; conditions: 10 µM unless noted
[16] = tested on: OVCAR-3 ovarian; conditions: 10 µM unless noted
[17] = tested on: HS 578T breast; conditions: 10 µM unless noted
[18] = tested on: NCI/ADR-RES ovarian; conditions: 10 µM unless noted
[19] = tested on: OVCAR-5 ovarian; conditions: 10 µM unless noted

Row | Compound | growth [1] | growth [2] | growth [3] | growth [4] | growth [5] | growth [6] | growth [7] | growth [8] | growth [9] | growth [10] | growth [11] | growth [12] | growth [13] | growth [14] | growth [15] | growth [16] | growth [17] | growth [18] | growth [19]
1 | C[C@@H]1CC2C3C[C@H](F)C4=CC(=O)C=C[C@]4(C)[C@@]3(F)[C@@H](O)C[C@]2(C)[C@@]1(O)C(=O)CO (stereo partly specified) | 94.2% | 64.9% | 51.6% | 71.6% | 102% | 75.8% | 123% | 40% | 76.8% | 99% | 64.8% | 82.1% | 113% | 65.6% | 99.8% | 113% | 112% | 83.1% | –
2 | COc1ccc(-c2nnc(SCC(=O)Nc3ccc(C(=O)/C=C/c4ccc(OC)c(OC)c4)cc3)o2)cc1 | 94.1% | 90% | 92.3% | 73.8% | 95.9% | – | 103% | 77.7% | 68.1% | 60.1% | 60.1% | 88.1% | 86.9% | 84.6% | 85.9% | 100% | 93.4% | 90.1% | 124%
3 | Cc1ccc(N(CC2=NCCN2)c2cccc(O)c2)cc1 | 107% | 90.2% | 94.6% | 79.7% | 102% | 90% | 93.8% | 98.5% | 97.7% | 95.3% | 94.5% | 95.2% | 103% | 105% | 90.3% | 112% | 101% | 104% | –
4 | C=C1C(=O)O[C@H]2[C@H]1CC/C(COC(=O)OC/C1=C/CC[C@@]3(C)O[C@H]3[C@H]3OC(=O)[C@@H](CN(C)C)[C@@H]3CC1)=C\CC[C@@]1(C)O[C@@H]21 | 27.4% | 48.8% | 10.7% | -16.2% (active) | -42.7% (active) | – | 58.5% | -13.3% (active) | -30.9% (active) | -8.72% (active) | -5.37% (active) | 9.26% (active) | 46% | 87.7% | 10.4% | -90.3% (active) | 57.4% | 91.2% | 7.16% (active)
5 | FC(F)(F)c1cccc([Si](F)(c2cccc(C(F)(F)F)c2)c2cccc(C(F)(F)F)c2)c1 | 87.6% | 66.1% | 74% | 49% | 73.9% | – | 90.4% | 65.5% | 61.6% | 74% | 52.3% | 91.5% | 65.9% | 99% | 82.5% | 68% | 85.3% | 72.6% | 91.3%
6 | CC1(C)CC(=O)C2=C(C1)OC1=C(C(=O)CC(C)(C)C1)C2c1ccc(OCc2cn(-c3ccc(F)cc3F)nn2)cc1 | 93.8% | 99.4% | 99.4% | 89.6% | 109% | – | 46.9% | 84.9% | 77.2% | 58.6% | 92.7% | 95.3% | 94.4% | 100% | 102% | 95.3% | 96.2% | 94% | 124%
7 | COc1cc2c(cc1OC)-c1c(oc3c4c(ccc3c1=O)OC(C)(C)C=C4)CO2 | 74.3% | 57.7% | 92.2% | 66.9% | 67.9% | – | 56.1% | 69.5% | 55.1% | 42.6% | 49.3% | 67.7% | 41.8% | 77.6% | 85% | 63.7% | 99.8% | 65.8% | 89.3%
8 | CCCCOc1c(N)cccc1C(=O)OCCN(CC)CC | 96.6% | 104% | 95.7% | 80.8% | 81.8% | – | 90.5% | 90.6% | 60.2% | 83.9% | 123% | 92.8% | 107% | 108% | 104% | 101% | 102% | 106% | 113%
9 | CC1CCC(C(C)C)C(NN)C1 (stereo unspecified) | 101% | 102% | 102% | 88.8% | 96.5% | – | 105% | 89.5% | 65.9% | 103% | 104% | 92.8% | 111% | 91.8% | 109% | 113% | 102% | 106% | 107%
10 | CCNc1ncnc2n[nH]nc12 | 104% | 94.7% | 102% | 98.4% | 91.9% | – | 102% | 87.5% | 100% | 94% | 95.5% | 99.6% | 94.7% | 101% | 111% | 106% | 103% | 108% | 103%
11 | CCN(CC)C(=O)C1CCN(C(=O)c2ccccc2)CC1 | 98.3% | 101% | 101% | 89.2% | 87.1% | – | 85.7% | 80.9% | 92.2% | 102% | 97.8% | 103% | 106% | 102% | 103% | 104% | 97% | 97.9% | 108%
12 | CC(/C=C/C=C(\C)[C@H](O)[C@H](C)C(=O)O[C@H]1C[C@H](C)C=C2C=C[C@@]3(C)O[C@@H](O)CC(=O)[C@]3(C)[C@H]21)=C\C=C\C(=O)O | -46.9% (active) | -0.933% (active) | 3.38% (active) | 18.8% | 15.5% | – | -38.9% (active) | 8.62% (active) | 1.42% (active) | 1.43% (active) | 27.6% | 21.6% | 23% | 2.67% (active) | 5.48% (active) | 2.71% (active) | -3.26% (active) | 53.8% | 18.6%
13 | Nc1ncnc2c1c(C(F)(F)F)cn2[C@@H]1O[C@H](CO)[C@@H](O)[C@H]1O | -42.6% (active) | 3.57% (active) | 15.7% | 2.15% (active) | 4.15% (active) | – | -43.2% (active) | 5.79% (active) | 0.0629% (active) | 1.01% (active) | -20.3% (active) | 18.1% | 24.6% | 28.2% | 12.9% | 5.78% (active) | -0.85% (active) | 7.35% (active) | 15.6%
14 | CCN(CC)CCC(C(=O)O)(c1ccccc1)c1ccccc1 | 112% | 96.1% | 103% | 89.1% | 97.9% | – | 102% | 96.6% | 89.4% | 95.7% | 104% | 113% | 102% | 92% | 102% | 110% | 95.3% | 97.8% | 106%
15 | Cc1cccc(Cc2cnc(NC(=O)CCc3ccc(C)o3)s2)c1 | 30.6% | 43.8% | 31.1% | 34% | 63.6% | – | -11.7% (active) | 5.94% (active) | 8.52% (active) | 5.14% (active) | 5.07% (active) | 20.3% | 53.3% | 24.5% | 32.2% | 2.58% (active) | 27.6% | 17.2% | 35.7%
16 | Cc1cc(-c2ccccc2)nc2ccccc12 | 109% | 81.1% | 104% | 77% | 135% | – | 106% | 84.9% | 91.5% | 97.1% | 83.3% | 98.1% | 90.1% | 74.9% | 92.5% | 105% | 97.3% | 102% | 115%
17 | COc1ccc(/C=N/C2=NNC(C)(c3ccccc3O)N2C(Cc2c[nH]c3ccccc23)C(=O)O)cc1 (stereo unspecified) | 20.2% | 27.5% | 34.4% | 32.1% | 70.4% | – | 46.5% | 19.7% | 14.4% | 6.53% (active) | -15.2% (active) | 17.1% | 33.3% | 46.8% | 16.7% | 30% | 51.7% | 34.9% | 69.4%
